The source of these data is PubChem BioAssay (NCI).

Assay [1] can be described thus: NCI Yeast Anticancer Drug Screen. Data for the rad50 strain (AID 155).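 Also: 0% = growth of vehicle-only cultures of the same strain.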 The following applies: S. cerevisiae rad50 strain growth inhibition, active compounds read high. The method, boiled down: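 Inhibition values express reduced yeast growth in compound-treated cultures relative to vehicle-treated controls.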
A short description of assay [2]: NCI Yeast Anticancer Drug Screen. Data for the mec2-1 strain (AID 157). The following applies: S. cerevisiae mec2-1 strain, active compounds read high. An outline of the steps: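 Test agents were screened against the mec2-1 yeast strain, with defined DNA repair or cell cycle alteration. Growth was scored as inhibition against vehicle-only controls.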
Assay [3] is described as follows: NCI Yeast Anticancer Drug Screen. Data for the sgs1 mgt1 strain (AID 161).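 Also: 0% = growth of cultures given vehicle only.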 The following applies: S. cerevisiae sgs1 mgt1 strain, active compounds read high. An outline of the steps: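 Test agents were incubated with a DNA-repair-mutant yeast strain. Growth was then read and compared against vehicle-treated controls.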
Assay [4] can be described thus: NCI Yeast Anticancer Drug Screen. Data for the cln2 rad14 strain (AID 165).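 Also: 0% = growth equal to vehicle treated cultures.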 To be noted: S. cerevisiae cln2 rad14 strain, active compounds read high. An outline of the steps: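 Growth of compound-exposed yeast (cln2 rad14 genotype) measured and expressed as inhibition relative to vehicle.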
Assay [5] in a line: NCI Yeast Anticancer Drug Screen. Data for the bub3 strain (AID 167). The following applies: S. cerevisiae bub3 mutant strain, active compounds read high. The method, boiled down: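 Steps: expose the mutant yeast strain to compound; grow alongside vehicle-treated cultures; measure growth; express inhibition against the vehicle cultures.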
A short description of assay [6]: NCI Yeast Anticancer Drug Screen. Data for the mlh1 rad18 strain (AID 175). To be noted: S. cerevisiae mlh1 rad18 strain growth inhibition, active compounds read high. An outline of the steps:
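In this whole-cell yeast screen, a strain with altered DNA damage repair is challenged with compound, and its growth is measured against matched vehicle-treated controls.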

[7] abbreviates: at 5.0 µM (retest, dose inferred, filed as 0.5).
[8] abbreviates: at 50.0 µM (retest, dose inferred, filed as 5.0).

This is part of a sample that, as a whole, favours compounds with a hit. Of some 79,000 tested, about 15% had one in any assay. Values without a mark were called inactive. Activity calls are given as the source filed them. Rule as the data show it: active = growth inhibition above about 70%; inactive = the rest.

For the compound `Cc1ccc(S(=O)(=O)c2cc(O)c(O)c3ccc(Br)cc23)cc1`, the growth inhibition was 13% in assay [1] (setting [7]); 97% (active) in assay [1] (setting [8]); 79.5% (active) in assay [1] (at 50.0 µM); 9% in assay [2] (setting [7]); 98% (active) in assay [2] (setting [8]); 98.5% (active) in assay [2] (at 50.0 µM). In addition, the growth inhibition in assay [3] (setting [7]) is 16%; in assay [3] (setting [8]), 98% (active); in assay [3] (at 50.0 µM), 92.9% (active); in assay [4] (setting [7]) it was -1%; in assay [4] (setting [8]) it was 97% (active); in assay [4] (at 50.0 µM), 95.4% (active). Moreover, the growth inhibition in assay [5] (setting [7]) is -4%; in assay [5] (setting [8]), 97% (active); in assay [5] (at 50.0 µM), 83.8% (active); in assay [6] (setting [7]) it was 9%; in assay [6] (setting [8]), 97% (active); in assay [6] (at 50.0 µM), 97.9% (active).

Consider `COc1cc(O)c2c(c1)C(O)C(O)CC1OC1C(=O)/C=C/CC(C)OC2=O` (stereo not given), for which the growth inhibition in assay [1] (setting [7]) was 80% (active); in assay [1] (setting [8]), 98% (active); in assay [1] (at 50.0 µM), 91.5% (active); in assay [2] (setting [7]), 59%; in assay [2] (setting [8]), 99% (active); in assay [2] (at 50.0 µM) it was 93.3% (active). Moreover, the growth inhibition is 64% in assay [3] (setting [7]); 99% (active) in assay [3] (setting [8]); 93.1% (active) in assay [3] (at 50.0 µM); 61% in assay [4] (setting [7]); 99% (active) in assay [4] (setting [8]); 92.2% (active) in assay [4] (at 50.0 µM). Also, the growth inhibition in assay [5] (setting [7]) was 79% (active); in assay [5] (setting [8]) it was 99% (active); in assay [5] (at 50.0 µM), 92% (active); in assay [6] (setting [7]), 81% (active); in assay [6] (setting [8]), 98% (active); in assay [6] (at 50.0 µM) it was 92% (active).

In the case of `CCCCCCCOC(=O)c1cc2cc(C(CC)C(CC)c3ccc(O)cc3)ccc2oc1=O` (stereo not given), the growth inhibition in assay [1] (setting [7]) was 23%; in assay [1] (setting [8]), 47%; in assay [1] (at 50.0 µM), 83.1% (active); in assay [2] (setting [7]) it was 37%; in assay [2] (setting [8]), 23%; in assay [2] (at 50.0 µM) it was 91.3% (active). Further, the growth inhibition in assay [3] (setting [7]) was 47%; in assay [3] (setting [8]) it was 65%; in assay [3] (at 50.0 µM) it was 82% (active); in assay [4] (setting [7]), 30%; in assay [4] (setting [8]), 74% (active); in assay [4] (at 50.0 µM), 87.4% (active). Moreover, the growth inhibition in assay [5] (setting [7]) was 11%; in assay [5] (setting [8]), 45%; in assay [5] (at 50.0 µM), 68.9%; in assay [6] (setting [7]) it was 41%; in assay [6] (setting [8]) it was 57%; in assay [6] (at 50.0 µM), 88.9% (active).

As for `CCOC(=O)C(/C=N\C(=S)Nc1c(CC)cccc1C(C)(C)C)=C(/O)c1ccccc1`, the growth inhibition is 7% in assay [1] (setting [7]); 61% in assay [1] (setting [8]); 51.5% in assay [1] (at 50.0 µM); 0% in assay [2] (setting [7]); 46% in assay [2] (setting [8]); 49% in assay [2] (at 50.0 µM). The growth inhibition in assay [3] (setting [7]) was 17%; in assay [3] (setting [8]), 35%; in assay [3] (at 50.0 µM), 64.5%; in assay [4] (setting [7]), -13%; in assay [4] (setting [8]), 43%; in assay [4] (at 50.0 µM), 67.2%. For the same compound, the growth inhibition in assay [5] (setting [7]) is -8%; in assay [5] (setting [8]), 73% (active); in assay [5] (at 50.0 µM), 55.6%; in assay [6] (setting [7]), 4%; in assay [6] (setting [8]), 48%; in assay [6] (at 50.0 µM), 63%.

With `O=[N+]([O-])c1c(C=Nc2ccccc2)oc(-c2c(O)ccc3ccccc23)c1-c1c(O)ccc2ccccc12`, the growth inhibition in assay [1] (setting [7]) is 1%; in assay [1] (setting [8]), 2%; in assay [1] (at 50.0 µM), 98.7% (active); in assay [2] (setting [7]) it was -13%; in assay [2] (setting [8]), -11%; in assay [2] (at 50.0 µM), 98.7% (active). Also, the growth inhibition in assay [3] (setting [7]) was -7%; in assay [3] (setting [8]) it was -4%; in assay [3] (at 50.0 µM), 98.8% (active); in assay [4] (setting [7]), -30%; in assay [4] (setting [8]), -26%; in assay [4] (at 50.0 µM) it was 98.5% (active). The growth inhibition in assay [5] (setting [7]) was 3%; in assay [5] (setting [8]) it was 3%; in assay [5] (at 50.0 µM) it was 98.8% (active); in assay [6] (setting [7]), -2%; in assay [6] (setting [8]) it was -1%; in assay [6] (at 50.0 µM), 98.8% (active).

With `N#CCc1ccc2c(c1)Sc1ccccc1O2`, the growth inhibition is -159% in assay [1] (setting [7]); -54% in assay [1] (setting [8]); 90.5% (active) in assay [1] (at 50.0 µM); -49% in assay [2] (setting [7]); -26% in assay [2] (setting [8]); 31.8% in assay [2] (at 50.0 µM). Besides, the growth inhibition was -58% in assay [3] (setting [7]); -13% in assay [3] (setting [8]); 53% in assay [3] (at 50.0 µM); -57% in assay [4] (setting [7]); -35% in assay [4] (setting [8]); -5.85% in assay [4] (at 50.0 µM). The growth inhibition in assay [5] (setting [7]) is -62%; in assay [5] (setting [8]) it was -33%; in assay [5] (at 50.0 µM), 50.2%; in assay [6] (setting [7]), -122%; in assay [6] (setting [8]) it was -45%; in assay [6] (at 50.0 µM), 73.8% (active).

With `CN=C(N)N/N=C(\C)c1ccc2c(c1)Cc1cc(Cl)ccc1-2`, the growth inhibition in assay [1] (setting [7]) was 34%; in assay [1] (setting [8]), 37%; in assay [1] (at 50.0 µM), 98.8% (active); in assay [2] (setting [7]), 16%; in assay [2] (setting [8]) it was 38%; in assay [2] (at 50.0 µM) it was 97% (active). In addition, the growth inhibition was 13% in assay [3] (setting [7]); 97% (active) in assay [3] (setting [8]); 98.7% (active) in assay [3] (at 50.0 µM); 8% in assay [4] (setting [7]); 56% in assay [4] (setting [8]); 93.1% (active) in assay [4] (at 50.0 µM). For the same compound, the growth inhibition in assay [5] (setting [7]) is 7%; in assay [5] (setting [8]), 90% (active); in assay [5] (at 50.0 µM), 98.7% (active); in assay [6] (setting [7]), 9%; in assay [6] (setting [8]), 97% (active); in assay [6] (at 50.0 µM), 98.5% (active).

For `COc1ccc2c(c1OC)C1=C(C2=O)c2cc3c(cc2CCN1)OCO3`, the growth inhibition in assay [1] (setting [7]) was -4%; in assay [1] (setting [8]) it was 76% (active); in assay [1] (at 50.0 µM) it was 23.1%; in assay [2] (setting [7]) it was 0%; in assay [2] (setting [8]), 86% (active); in assay [2] (at 50.0 µM), 45.7%. Also, the growth inhibition in assay [3] (setting [7]) was 9%; in assay [3] (setting [8]), 92% (active); in assay [3] (at 50.0 µM), 61.5%; in assay [4] (setting [7]), 2%; in assay [4] (setting [8]), 95% (active); in assay [4] (at 50.0 µM), 40.9%. Besides, the growth inhibition is -15% in assay [5] (setting [7]); 51% in assay [5] (setting [8]); 68.4% in assay [5] (at 50.0 µM); 8% in assay [6] (setting [7]); 93% (active) in assay [6] (setting [8]); 53.1% in assay [6] (at 50.0 µM).

`COc1ccccc1C1C2=C(COC2=O)OC(C)(C)Oc2cc3c(cc21)OCO3` (stereo not given): the growth inhibition in assay [1] (setting [7]) was 22%; in assay [1] (setting [8]), 96% (active); in assay [1] (at 50.0 µM), 75.8% (active); in assay [2] (setting [7]), -13%; in assay [2] (setting [8]) it was 96% (active); in assay [2] (at 50.0 µM), 85.1% (active). Besides, the growth inhibition in assay [3] (setting [7]) is 16%; in assay [3] (setting [8]), 96% (active); in assay [3] (at 50.0 µM), 86.3% (active); in assay [4] (setting [7]), 35%; in assay [4] (setting [8]), 95% (active); in assay [4] (at 50.0 µM), 87.3% (active). The growth inhibition in assay [5] (setting [7]) was -22%; in assay [5] (setting [8]), 97% (active); in assay [5] (at 50.0 µM), 89.7% (active); in assay [6] (setting [7]) it was 15%; in assay [6] (setting [8]) it was 96% (active); in assay [6] (at 50.0 µM), 88% (active).

Take `Cc1cccc2c(CC(=O)O)c[nH]c12`: the growth inhibition was 60% in assay [1] (setting [7]); 98% (active) in assay [1] (setting [8]); 99.2% (active) in assay [1] (at 50.0 µM); 76% (active) in assay [2] (setting [7]); 99% (active) in assay [2] (setting [8]); 99.5% (active) in assay [2] (at 50.0 µM). The growth inhibition is 67% in assay [3] (setting [7]); 99% (active) in assay [3] (setting [8]); 99.6% (active) in assay [3] (at 50.0 µM); 73% (active) in assay [4] (setting [7]); 99% (active) in assay [4] (setting [8]); 99.2% (active) in assay [4] (at 50.0 µM). The growth inhibition in assay [5] (setting [7]) is 93% (active); in assay [5] (setting [8]), 97% (active); in assay [5] (at 50.0 µM), 99.4% (active); in assay [6] (setting [7]), 92% (active); in assay [6] (setting [8]), 98% (active); in assay [6] (at 50.0 µM) it was 99.3% (active).
